TEAD-YAP inh – TEAD-YAP interaction inhibition, primary screen, TEAD-YAP interaction inhibitor project, luminescence, HEK-TIYL cells; TEAD-Gal4/YAP UAS-luciferase luminescence; inhibition, % at 9.12 µM; 640,000 tested, 1.4% active; in the data active = inhibition above about 32%
GPR151 activ – activators of human GPR151, primary screen, cell-based, PathHunter beta-arrestin, luminescence. activation, % at 11.2 µM. PathHunter beta-arrestin GPR151 cells. AID 1508602, 2020. G-protein coupled receptor 151 (Homo sapiens), Q8TDV0. 650,000 tested, 1% active; in the data active = activation above about 4.9%
FBW7 act – FBW7 E3 ligase activators, primary screen, biochemical, AlphaScreen, human | 650,000 tested, 0.13% active | F-box/WD repeat-containing protein 7 (Homo sapiens), Q969H0 | normalized activity (activation), % at 26.1 µM | AlphaScreen FBW7–phospho-cyclin E peptide binding, activator screen; in the data active = normalized activity above about 1.9%;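 also: purified mutant Fbw7 with reduced substrate affinity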
MITF inh – MITF inhibitors, primary screen, biochemical, AlphaScreen, human; AlphaScreen MITF homodimerization, bead proximity signal; inhibition, % at 2.6 µM; 650,000 tested, 0.91% active; in the data active = inhibition above about 50%
GPR151 confirm – GPR151 activators, triplicate retest, confirmation, cell-based, PathHunter beta-arrestin, luminescence; activation, % at 11.2 µM; GPR151 PathHunter beta-arrestin cells, 90 min; % of EA-reagent control over plate median; shares compounds with GPR151 activ; 6,700 tested, under 10 active;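 active = mean percent activation across replicates above the confirmation screen cutoff of 4.91%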
GPR119 counter – GPR119 activators in beta-arrestin cells, counter-screen for GPR151 activator project, cell-based, PathHunter beta-arrestin, luminescence, triplicate. AID 1508611, 2020. 6,700 tested, 0.3% active. 90 min; 0 = compound-well median, 100 = enzyme-acceptor control. shares compounds with GPR151 activ. activation, % at 11.2 µM;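 active = mean percent activation in the counterscreen above 29.09%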;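 also: counterscreen on off-target GPR119 to flag nonselective hits from the GPR151 activator screen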
Target sequence (Q8TDV5 whole entry, looked up): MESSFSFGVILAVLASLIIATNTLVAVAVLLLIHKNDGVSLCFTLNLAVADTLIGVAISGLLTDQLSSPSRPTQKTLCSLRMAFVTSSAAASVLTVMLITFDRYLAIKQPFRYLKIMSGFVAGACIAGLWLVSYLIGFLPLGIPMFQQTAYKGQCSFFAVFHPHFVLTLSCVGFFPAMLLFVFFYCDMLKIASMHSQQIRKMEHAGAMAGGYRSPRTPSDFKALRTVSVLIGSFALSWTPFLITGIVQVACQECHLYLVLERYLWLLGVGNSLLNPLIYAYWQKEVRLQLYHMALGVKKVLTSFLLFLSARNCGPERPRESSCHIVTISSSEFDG
Each line names hits and unclear results; the compound was inactive in the other large screens (follow-up assays come after a bar, where shown). Hits are enriched below; roughly 3.5% of the tested compounds scored in any of these assays.

c1cc(CNc2nc3nonc3nc2NC2CC2)c2cc[nH]c2c1	GPR151 activ 5.5 | GPR151 confirm inactive | GPR119 counter inactive
Cc1c(C(=O)NCC2CCCO2)oc2ccc3c(c12)C=CC(C)(C)O3 (stereo not drawn)	GPR151 activ 10 | GPR151 confirm inactive | GPR119 counter inactive
CC(=O)N1/C(=C/c2ccncc2)C(=O)c2ccccc21	none
Cc1[nH]nc2c1C(c1ccc(N(C)C)cc1)C(C#N)=C(N)O2 (stereo not drawn)	none
O=C(NCc1cccc(C(F)(F)F)c1)c1cnc(NC2CCC(O)CC2)s1 (stereo not drawn)	GPR151 activ 5.1 | GPR151 confirm inactive | GPR119 counter inactive
COc1c(C(=O)Nc2ccc(Cl)cn2)ccc2ccccc12	GPR151 activ 5.5 | GPR151 confirm inactive | GPR119 counter inactive
COc1cc(NC(=O)Nc2cccc(C(C)=O)c2)cc(OC)c1OC	none
COc1ccc(-n2ncc3c(SCC(=O)Nc4ccc(N(C)C)cc4)ncnc32)cc1	none
O=C(Nc1ccc(F)cc1F)c1cc(-c2ccc(F)cc2)on1	none
Cc1ccccc1C(=O)N/N=C/c1ccc(OCC(=O)N2CCCCC2)cc1	GPR151 activ 6.7 | GPR151 confirm inactive | GPR119 counter inactive
O=[N+]([O-])c1ccc(CSC2=NCCN2)cc1	GPR151 activ 7.2 | GPR151 confirm inactive | GPR119 counter inactive
O=c1[nH]c(N/N=C/c2cc([N+](=O)[O-])ccc2O)nnc1Cc1ccccc1	GPR151 activ 6.2 | GPR151 confirm inactive | GPR119 counter inactive
COC(=O)C1=C(NC(=O)c2ccccc2Br)CCS1	GPR151 activ 5.0 | GPR151 confirm inactive | GPR119 counter inactive
Cc1ccc2nc(-c3ccc(N)cc3O)oc2c1	none
O=C(O)c1ccc(-n2nncc2-c2cccs2)cc1	none
Cc1sc(NC(=O)c2ccc(N3CCCCC3)c([N+](=O)[O-])c2)c(C#N)c1C	GPR151 activ 13 | GPR151 confirm inactive | GPR119 counter inactive
N#CCn1c(CSc2n[nH]c(N)n2)nc2scc(-c3ccccc3)c2c1=O	none
O=S(=O)(Cc1ccccc1)N1CCN(c2ccc(F)cc2)CC1	none
CCOc1ccc(NC(=O)COc2cccc3ccc(N4CCCC4)nc23)cc1	none
COC(=O)CCC(=O)Nc1ccc(OC)c(Cl)c1	GPR151 activ 6.0 | GPR151 confirm inactive | GPR119 counter inactive
FC(F)(F)c1cccc(CNc2nc(Nc3cnccn3)nc3c2ncn3-c2ccccc2)c1	none
CCc1ccccc1NC(=O)CCCC(=O)OCC(=O)c1ccc([N+](=O)[O-])cc1	GPR151 activ 5.5 | GPR151 confirm inactive | GPR119 counter inactive
COc1ccc(NC(=O)CSc2cn(Cc3cccc(F)c3)c3ccccc23)c(OC)c1	none
OC(COCc1ccc2c(c1)OCO2)CN1CCN(Cc2ccccc2)CC1 (stereo not drawn)	GPR151 activ 6.9 | GPR151 confirm inactive | GPR119 counter inactive
COCCCNc1nccn2c(-c3cccc4ccccc34)cnc12	none
COCCN1C(=S)NC2CC1(C)Oc1ccccc12 (stereo not drawn)	GPR151 activ 6.1 | GPR151 confirm inactive | GPR119 counter inactive
O=C(N/N=C/c1ccccc1Cl)c1cccs1	none
CC(=O)c1cccc(S(=O)(=O)NCc2ccco2)c1	none
O=C(NCc1cccnc1)c1ccnc(Nc2cnccn2)c1	GPR151 activ 6.6 | GPR151 confirm inactive | GPR119 counter inactive
CCOc1cc2c3c(c1)C1(OCCO1)C(=O)N3C(C)(C)CC2C (stereo not drawn)	GPR151 activ 5.9 | GPR151 confirm inactive | GPR119 counter inactive
CCN1CCN(CC(O)COCc2ccc3c(c2)OCO3)CC1 (stereo not drawn)	none
O=c1c(N2CCCC2)c(Cl)cnn1Cc1ccccc1	none
